Screens as filed in PubChem.
The list is not random: actives were taken first. Their share in the collection is about 14%.
USP8 block: inhibitors of human USP8 deubiquitinase | Ubiquitin carboxyl-terminal hydrolase 8 (Homo sapiens), P40818 | purified USP8, Ub-rhodamine cleavage fluorescence, 30 min | inhibition, % at 20 µM | 47,000 tested, 4.2% active
USP17 inh: inhibitors of human USP17 deubiquitinase | purified USP17, Ub-rhodamine cleavage fluorescence, 3 h | AID 1645855, 2021 | 47,000 tested, 6.5% active | Ubiquitin carboxyl-terminal hydrolase 17-like protein 5 (Homo sapiens), A8MUK1 | inhibition, % at 50 µM
USP10 block: inhibitors of human USP10 deubiquitinase; Ubiquitin carboxyl-terminal hydrolase 10 (Homo sapiens), Q14694; purified USP10, Ub-rhodamine fluorescence, 60 min; inhibition, % at 20 µM; 47,000 tested, 1.1% active; AID 1645856, 2021
USP28 inh: inhibitors of human USP28 deubiquitinase. inhibition, % at 25 µM. Ubiquitin carboxyl-terminal hydrolase 28 (Homo sapiens), Q96RU2. purified USP28, Ub-rhodamine cleavage fluorescence, 30 min. 47,000 tested, 3% active
USP30 block: inhibitors of human USP30 deubiquitinase; Ubiquitin carboxyl-terminal hydrolase 30 (Homo sapiens), Q70CQ3; purified USP30, Ub-rhodamine cleavage fluorescence; inhibition, % at 25 µM; 47,000 tested, 5.3% active
Of the large screens only hits and unclear results are named; the others gave an inactive call. Cut-off read from the data, not from the text of the source: active = inhibition above about 30%; inactive = the rest.

CC(C)NC(=O)[C@H](Cc1ccccc1)NC(=O)N1CCn2c1nc1ccccc12	USP17 inh 33, USP30 block 62
c1ccc2oc(-c3csc(-c4ccc5c(c4)OCCO5)n3)cc2c1	none
Cn1c2ccccc2c(=O)c2c(=O)n(Cc3ccco3)c(-c3ccccc3F)nc21	USP8 block 90, USP10 block 61
O=C(Cc1cccs1)Nc1nnc(SCc2ccc([N+](=O)[O-])cc2)s1	none
Cc1c(C#N)c2ccccc2n1CC(=O)NCC1CCCO1 (centres undefined)	none
O=C(NCc1ccc(F)cc1)C1CCN(S(=O)(=O)c2ccccc2)CC1	none
Cc1cccnc1NC(=O)c1ccc(-n2cccn2)nn1	none
Cc1ccc(CNC(=O)Cn2cc(S(=O)(=O)Cc3ccccc3)c3ccccc32)cc1	USP8 block 38
O=C(NC1CCCCC1)C(c1ccc(Cl)cc1)N(C(=O)c1cnccn1)c1ccc2c(c1)OCO2 (centres undefined)	USP17 inh 42.7
O=C(c1cc2c(s1)CN(C1CCCC1)C2)N1CCCN(c2ncccn2)CC1	USP8 block 84
N#Cc1c(-c2ccco2)ccn2nc(-c3ccc(Cl)cc3Cl)nc12	USP8 block 43, USP17 inh 46
Cc1sc(-c2cccnc2)nc1OC(=O)c1ccc(Cl)c(Cl)c1	USP17 inh 37.9, USP30 block 61.9
CC1NC(=O)C(CC(N)=O)NC(=O)C(C(C)O)NC(=O)C(C(C)C)NC(=O)C(C(C)C)NC(=O)C(NC(=O)CC(O)CCCCCCCCCCCCN=C(N)N)C(C)OC1=O (centres undefined)	USP17 inh 70, USP28 inh 84, USP30 block 90
COc1ccc(CCNC(=O)c2cc(S(=O)(=O)N3CCOCC3)ccc2F)cc1OC	none
CC(C)CCn1c(=O)c2ccccc2n2c(CCC(=O)N3CCN(c4ccccn4)CC3)nnc12	none
O=C(Cn1nc2ccc(C(=O)NCc3ccccc3)cn2c1=O)Nc1ccc(F)cc1	none
COc1ccc(CNC(=O)c2ccccc2C(=O)c2ccc3c(c2)NC(=O)CO3)cc1	none
Cc1ccc(Nc2nc3c(S(=O)(=O)c4ccc(C)c(C)c4)nnn3c3ccccc23)cc1C	USP8 block 53
CC(C)c1nc2sc3c(NCCCN4CCOCC4)ncnc3c2c2c1CCC2	USP28 inh 48
CC(C)[C@H](NC(=O)N1CCn2c1nc1ccccc12)C(=O)N[C@H](Cc1ccccc1)C(=O)O	none
CCc1ccc(NC(=O)COc2cccc(-n3cnnn3)c2)cc1	USP30 block 63
Cc1nc(-c2ccccn2)sc1C(=O)Nc1ccc(F)cc1	none (no result: USP28 inh, USP30 block)
CCOC(=O)c1ccccc1NC(=O)C(=O)CC(=O)c1ccc(OC)cc1	USP8 block 78, USP17 inh 31
O=c1c(S(=O)(=O)N2CCCC2)cccn1Cc1nc(-c2ccccc2Cl)no1	none
Cc1ccc(-c2csc(-n3ncc(C(=O)N4CCN(C(=O)Nc5cccc6ccccc56)C(C)C4)c3C(C)C)n2)cc1 (centres undefined)	USP8 block 80, USP17 inh 63
Cn1c(SC/C=C/c2ccccc2)nnc1-c1ccccn1	none
CCc1ccccc1NC(=O)CSc1nnc(-c2cnccn2)n1Cc1ccco1	none
NC(=S)N=Nc1c(O)[nH]c2ccc(Br)cc12	USP30 block 34
CC(=O)Nc1cccc(NC(=O)c2sc3nc(-c4ccccc4)cn3c2C)c1	USP17 inh 47 (no result: USP28 inh, USP30 block)
COc1cc(-n2c(=O)c3ccccc3n(Cc3cccc(F)c3)c2=O)cc(OC)c1OC	USP30 block 35
Cc1nccn1CCCNC(=O)c1ccn(-c2ccccc2Cl)n1	none (no result: USP28 inh, USP30 block)
O=C(c1cc2cn(C3CC3)cc2s1)N1CCCN(c2ncccn2)CC1	USP8 block 83
O=C(CSc1cn(Cc2ccccc2)c2ccccc12)Nc1ccc2c(c1)OCCO2	USP28 inh 60, USP30 block 48 (no result: USP17 inh)
N#Cc1c(N)nc2c(c1N)C(c1ccccc1)CO2 (centres undefined)	USP17 inh 44, USP30 block 58
O=C(COC(=O)c1cc(=O)[nH]c2ccccc12)c1ccc(Cl)cc1	none
N=c1sccn1CC(=O)Nc1ccc(Oc2ccccc2)cc1	USP28 inh 37
Cc1nc(N2CCCC2)ncc1C(=O)Nc1ccc(F)c(F)c1	USP30 block 53.1
Cc1cc(C)c2cc(CN(C(=O)Nc3ccc(Cl)cc3)C3CCCC3)c(=O)[nH]c2c1	USP30 block 36
COc1ccccc1CNC(=O)c1cc(OCc2ccccc2)nc2ccccc12	USP17 inh 57 (no result: USP28 inh, USP30 block)
COC(=O)c1ccc(CNC(=O)COC(=O)c2cc(-c3ccccc3)nc3ccccc23)cc1	USP30 block 47
COc1ccc(-n2nnc(C(=O)NCc3ccc(F)cc3F)n2)cc1	none
CCOC(=O)Nc1cccc(C(=O)Nc2ccc(N3CCCC3=O)cc2)c1	none
Fc1ccccc1CSc1nnc(-c2ccccn2)n1Cc1ccco1	USP28 inh 32
O=C(N[C@@H]1CN(Cc2ccco2)[C@@H]2COC[C@@H]21)c1cscn1	none
Cc1ccc(S(=O)(=O)N(C)C2(C)CCS(=O)(=O)C2)cc1C (centres undefined)	none (no result: USP17 inh)
COc1cccc(Cn2nc3n(C(C)C)c(=O)c4ccc(C(=O)NCC(C)C)cc4n3c2=O)c1	USP17 inh 33
Cc1ccc(CN2C(=O)N(Cc3ccc(F)cc3)S(=O)(=O)c3ccccc32)cc1	none
COc1ccccc1NC(=O)c1c(O)c2cccnc2n(-c2ccccc2)c1=O	USP8 block 33
Cc1noc(-c2ccnc(-n3ncc(C(=O)N4CCN(Cc5ccccc5)CC4)c3C)c2)n1	none
CC1(C2CCN(c3cccc(F)c3C#N)CC2)NC(=O)NC1=O (centres undefined)	USP30 block 32
CC(C)C(=O)N1CCC2(CCN(Cc3ccc(Cl)cc3)C2)C1 (centres undefined)	none
CC(C)c1nc2sc3c(SCC(=O)N4CCOCC4)ncnc3c2c2c1CCC2	USP28 inh 35
CCc1ccc(NC(=O)Cn2cc(-c3nnc(C)o3)ccc2=O)cc1	none
COc1ccc(C(C(=O)NC2CCCCC2)N(C(=O)Cn2nnc3ccccc32)c2ccc(S(=O)(=O)N3CCC(C)CC3)cc2)cc1O (centres undefined)	USP30 block 33
CCC1CCCCN1C(=O)c1cc2c(=O)n3ccccc3nc2n1Cc1ccccc1 (centres undefined)	USP30 block 31
O=C(OCC(=O)N1CCC(Cc2ccccc2)CC1)c1ccc(N2CCCC2=O)cc1	USP28 inh 43
CC(C)(C)c1cnc(CN2CCOC(Cn3cccn3)C2)o1 (centres undefined)	none
